“And” between values parts separate entries of the source, which are not always exact repeats. Identical values can stand only once. Out of some 5,500 compounds screened, about 2,000 (36%) were called active. Another 18% or so got no clear call; they are omitted. Cut-off read from the data, not from the text of the source: active = normalized growth mostly below about 0.91 (no sharp cut-off); inconclusive = no clear call, values can overlap the other calls; inactive = mostly above about 0.92. Some of the results follow.
Assay: chemical genetic growth profiling, strain panel (AID 1159580);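 note: tested at 20 µM; growth read once vehicle control cultures reached saturation at 30 °C; 1 = growth at the plate median or of vehicle wells; lower values mean less growth of the strain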
Settings: S. cerevisiae deletion strains, growth OD

Measured: normalized growth

CC(C)c1cc2c(c(O)c1O)[C@@]1(C(=O)O)CCCC(C)(C)C1CC2 (stereo partly specified)
inactive: locus YAL021C, strain ccr4, stronger effect = lower value 0.988 | locus YBL061C, strain skt5, stronger effect = lower value 0.953 | locus YBR021W, strain FUR4, stronger effect = lower value 1.01 | locus YBR023C, strain chs3, stronger effect = lower value 0.956 | locus YBR171W, strain sec66, stronger effect = lower value 0.975 | locus YBR229C, strain ROT2, stronger effect = lower value 1.01 | locus YBR231C, strain swc5, stronger effect = lower value 0.969 | locus YBR279W, strain paf1, stronger effect = lower value 0.948 | locus YCL029C, strain bik1, stronger effect = lower value 1.01 | locus YCL061C, strain MRC1, stronger effect = lower value 0.954 | locus YCL069W, strain vba3, stronger effect = lower value 0.998 | locus YCR088W, strain abp1, stronger effect = lower value 0.991 | locus YDL005C, strain med2, stronger effect = lower value 1 | locus YDL035C, strain GPR1, stronger effect = lower value 0.943 | locus YDL040C, strain nat1, stronger effect = lower value 0.99 | locus YDL074C, strain BRE1, stronger effect = lower value 0.946 | locus YDL101C, strain DUN1, stronger effect = lower value 1.01 | locus YDL134C, strain PPH21, stronger effect = lower value 0.993 | locus YDL185W, strain tfp1, stronger effect = lower value 0.998 | locus YDR001C, strain nth1, stronger effect = lower value 0.997 | locus YDR069C, strain doa4, stronger effect = lower value 0.923 | locus YDR101C, strain arx1, stronger effect = lower value 1.02 | locus YDR137W, strain rgp1, stronger effect = lower value 0.876 | locus YDR150W, strain NUM1, stronger effect = lower value 0.929 | locus YDR159W, strain sac3, stronger effect = lower value 0.902 | locus YDR162C, strain NBP2, stronger effect = lower value 0.851 | locus YDR195W, strain ref2 0.979 | locus YDR297W, strain sur2, stronger effect = lower value 0.982 | locus YDR318W, strain mcm21, stronger effect = lower value 0.959 | locus YDR334W, strain swr1, stronger effect = lower value 1 | locus YDR335W, strain msn5, stronger effect = lower value 0.988 | locus YDR388W, stronger effect = lower value 1 | locus YDR502C, strain sam2, stronger effect = lower value 0.972 | locus YEL003W, strain gim4, stronger effect = lower value 0.94 | locus YEL037C, strain rad23, stronger effect = lower value 0.992 | locus YEL061C, strain CIN8 (second series), stronger effect = lower value 0.993 | locus YEL061C, strain CIN8, stronger effect = lower value 0.968 | locus YER015W, strain faa2, stronger effect = lower value 0.987 | locus YER016W, strain bim1, stronger effect = lower value 0.971 | locus YER110C, stronger effect = lower value 1.03 | locus YER111C, strain swi4, stronger effect = lower value 0.975 | locus YER155C, strain BEM2, stronger effect = lower value 1.04 | locus YER167W, strain BCK2, stronger effect = lower value 0.981 | locus YFR010W, strain ubp6, stronger effect = lower value 0.944 | locus YGL078C, strain dbp3, stronger effect = lower value 0.957 | locus YGL086W, strain mad1, stronger effect = lower value 0.94 | locus YGL167C, strain pmr1, stronger effect = lower value 0.978 | locus YGL227W, strain vid30, stronger effect = lower value 1 | locus YGL240W, strain doc1, stronger effect = lower value 0.938 | locus YGL248W, strain PDE1, stronger effect = lower value 0.962 | locus YGL253W, strain hxk2, stronger effect = lower value 0.976 | locus YGR078C, strain PAC10, stronger effect = lower value 0.873 | locus YGR135W, strain pre9, stronger effect = lower value 0.969 | locus YGR252W, strain gcn5, stronger effect = lower value 0.903 | locus YHR027C, strain rpn1, stronger effect = lower value 0.956 | locus YHR079C, strain IRE1 (second series), stronger effect = lower value 1 | locus YHR094C, strain hxt1, stronger effect = lower value 1.01 | locus YHR129C, strain ARP1, stronger effect = lower value 0.921 | locus YHR142W, strain chs7, stronger effect = lower value 0.969 | locus YHR200W, strain rpn10, stronger effect = lower value 0.984 | locus YIL066C, strain RNR3, stronger effect = lower value 0.937 | locus YIL073C, strain SPO22, stronger effect = lower value 0.936 | locus YIL125W, strain kgd1, stronger effect = lower value 0.958 | locus YIR030C, strain dcg1, stronger effect = lower value 1.01 | locus YJL092W, strain hpr5, stronger effect = lower value 0.98 | locus YJL115W, strain asf1, stronger effect = lower value 1.01 | locus YJL129C, strain trk1, stronger effect = lower value 1.04 | locus YJL134W, strain LCB3, stronger effect = lower value 1.02 | locus YJL154C, strain vps35, stronger effect = lower value 1 | locus YJL168C, strain set2, stronger effect = lower value 1.01 | locus YJL187C, strain SWE1 (second series), stronger effect = lower value 0.973 | locus YJL187C, strain SWE1, stronger effect = lower value 0.972 | locus YJR043C, strain POL32, stronger effect = lower value 0.982 | locus YJR066W, strain TOR1, stronger effect = lower value 0.84 | locus YJR075W, strain HOC1, stronger effect = lower value 0.947 | locus YKL009W, strain mrt4, stronger effect = lower value 0.95 | locus YKL068W, stronger effect = lower value 1.02 | locus YKL160W, strain elf1, stronger effect = lower value 0.957 | locus YKR026C, strain gcn3, stronger effect = lower value 0.994 | locus YKR091W, strain srl3, stronger effect = lower value 0.988 | locus YLL001W, strain dnm1, stronger effect = lower value 0.984 | locus YLL026W, stronger effect = lower value 0.932 | locus YLR039C, strain RIC1, stronger effect = lower value 0.831 | locus YLR058C, strain SHM2, stronger effect = lower value 1 | locus YLR102C, strain apc9, stronger effect = lower value 1.01 | locus YLR268W, strain sec22, stronger effect = lower value 0.901 | locus YLR330W, strain CHS5, stronger effect = lower value 0.944 | locus YLR342W, strain FKS1 (second series), stronger effect = lower value 0.84 | locus YLR342W, strain FKS1, stronger effect = lower value 0.968 | locus YLR357W, strain rsc2, stronger effect = lower value 0.949 | locus YLR370C, strain arc18, stronger effect = lower value 0.974 | locus YLR371W, strain rom2, stronger effect = lower value 0.976 | locus YLR384C, strain iki3, stronger effect = lower value 1 | locus YML016C, strain PPZ1, stronger effect = lower value 0.994 | locus YML032C, strain rad52, stronger effect = lower value 0.993 | locus YML120C, strain ndi1, stronger effect = lower value 0.984 | locus YML124C, strain tub3, stronger effect = lower value 1.01 | locus YMR078C, strain ctf18, stronger effect = lower value 1 | locus YMR129W, stronger effect = lower value 0.99 | locus YMR223W, strain ubp8, stronger effect = lower value 0.964 | locus YMR231W, strain pep5, stronger effect = lower value 0.97 | locus YNL067W, strain RPL9B, stronger effect = lower value 0.972 | locus YNL153C, strain GIM3, stronger effect = lower value 0.985 | locus YNL183C, strain NPR1, stronger effect = lower value 0.9 | locus YNL209W, strain ssb2, stronger effect = lower value 0.962 | locus YNL233W, strain BNI4, stronger effect = lower value 0.955 | locus YNL248C, strain rpa49, stronger effect = lower value 0.98 | locus YNL250W, strain rad50, stronger effect = lower value 1.01 | locus YNL307C, strain MCK1, stronger effect = lower value 0.956 | locus YNL322C, strain KRE1 (second series), stronger effect = lower value 1.03 | locus YNR049C, strain mso1, stronger effect = lower value 0.997 | locus YNR052C, strain pop2, stronger effect = lower value 0.973 | locus YOL012C, strain htz1 0.721 | locus YOL147C, strain pex11, stronger effect = lower value 1.04 | locus YOR001W, strain rrp6, stronger effect = lower value 0.992 | locus YOR061W, strain CKA2, stronger effect = lower value 1 | locus YOR069W, strain VPS5, stronger effect = lower value 0.998 | locus YOR080W, strain dia2, stronger effect = lower value 0.987 | locus YOR083W, strain WHI5, stronger effect = lower value 0.965 | locus YOR106W, strain vam3, stronger effect = lower value 0.871 | locus YOR136W, strain idh2, stronger effect = lower value 1 | locus YOR144C, strain elg1, stronger effect = lower value 1.01 | locus YOR184W, strain ser1, stronger effect = lower value 0.964 | locus YOR265W, strain rbl2, stronger effect = lower value 0.982 | locus YOR270C, strain vph1, stronger effect = lower value 0.954 | locus YOR290C, strain snf2, stronger effect = lower value 0.945 | locus YOR316C, strain cot1, stronger effect = lower value 1.02 | locus YPL078C, strain atp4, stronger effect = lower value 1.01 | locus YPL106C, strain sse1, stronger effect = lower value 0.968 | locus YPR119W, strain clb2, stronger effect = lower value 1.03 | locus YPR141C, strain kar3, stronger effect = lower value 0.992 | locus YPR163C, strain tif3, stronger effect = lower value 0.964 | locus YPR167C, strain met16, stronger effect = lower value 1 | strain wtn01, stronger effect = lower value 0.936
active: locus YAL026C, strain drs2, stronger effect = lower value 0.835 | locus YAL030W, strain snc1, stronger effect = lower value 0.917 | locus YBR009C, strain hhf1, stronger effect = lower value 0.775 | locus YCL011C, strain gbp2, stronger effect = lower value 0.908 | locus YCL016C, strain dcc1, stronger effect = lower value 0.886 | locus YDL192W, strain arf1, stronger effect = lower value 0.874 | locus YDR392W, strain spt3, stronger effect = lower value 0.24 | locus YER155C, strain BEM2 (second series), stronger effect = lower value 0.697 | locus YGL173C, strain kem1, stronger effect = lower value 0.885 | locus YGR229C, strain SMI1, stronger effect = lower value 0.207 | locus YHR013C, strain ard1, stronger effect = lower value 0.705 | locus YHR030C, strain SLT2, stronger effect = lower value 0.903 and 0.663 | locus YHR079C, strain IRE1, stronger effect = lower value 0.341 | locus YJL095W, strain BCK1 (second series), stronger effect = lower value 0.86 | locus YJL164C, strain tpk1, stronger effect = lower value 0.908 | locus YJL166W, strain qcr8, stronger effect = lower value 0.462 | locus YKL085W, strain MDH1 (second series), stronger effect = lower value 0.913 | locus YKL085W, strain MDH1, stronger effect = lower value 0.913 | locus YKR001C, strain vps1, stronger effect = lower value 0.866 | locus YLL041C, strain sdh2, stronger effect = lower value 0.664 | locus YLR027C, strain aat2, stronger effect = lower value 0.884 | locus YLR113W, strain HOG1, stronger effect = lower value 0.434 | locus YLR221C, strain rsa3, stronger effect = lower value 0.792 | locus YLR258W, strain gsy2, stronger effect = lower value 0.859 | locus YLR262C, strain YPT6 (second series), stronger effect = lower value 0.552 | locus YLR262C, strain YPT6, stronger effect = lower value 0.546 | locus YLR320W, strain mms22, stronger effect = lower value 0.809 | locus YLR418C, strain cdc73, stronger effect = lower value 0.642 | locus YMR058W, strain fet3, stronger effect = lower value 0.815 | locus YMR125W, strain sto1, stronger effect = lower value 0.827 | locus YMR205C, strain PFK2, stronger effect = lower value 0.873 | locus YMR307W, strain GAS1, stronger effect = lower value 0.472 | locus YNL071W, strain lat1, stronger effect = lower value 0.207 | locus YNL271C, strain bni1, stronger effect = lower value 0.908 | locus YNL298W, strain CLA4, stronger effect = lower value 0.874 | locus YOR070C, strain gyp1, stronger effect = lower value 0.92 | locus YOR231W, strain MKK1, stronger effect = lower value 0.394 | locus YPL051W, strain arl3, stronger effect = lower value 0.897 | locus YPL240C, strain hsp82, stronger effect = lower value 0.614 | locus YPL241C, strain CIN2, stronger effect = lower value 0.914 | locus YPL256C, strain CLN2, stronger effect = lower value 0.421
0.962 (inactive) and 0.657 (active): locus YJL095W, strain BCK1, stronger effect = lower value

Source: PubChem BioAssay AID1159580 (chemical genetic matrix, 2015)
